# Measured values: PubChem BioAssay (NCI)
# Values joined by “and” are separate entries in the source; they are usually repeats but may differ in a detail not shown here. Equal entries are not always repeated. This is part of a sample that, as a whole, favours compounds with a hit. Of some 83,000 tested, about 20% had one in any assay.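 For each line, cells grew in 96-well plates with the test compound present at a single concentration for 48 hours.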 Active and inactive are the calls of the source. The calls were made as follows: active = growth percent below 10; inactive = the rest.
# Test system: HL-60(TB) leukemia
# Assay: NCI-60 one-dose screen, 48 h (100 = growth as untreated, 0 = no growth, -100 = all killed)
# Settings: 10 µM unless noted
row,Structure (SMILES),growth
1,Cc1cc(NC(=O)NC(=O)c2ccccc2N(C)C)ccc1Oc1ncc(Br)cn1,-13.6% (active) and 20.7% (inactive)
2,O=C1CCC(NC(=S)Nc2ccccc2)N1 (stereo not given),99.2% (inactive)
3,O=C(/C=C/CN1CCCCC1)Nc1cc2c(Nc3ccc(F)c(Cl)c3F)ncnc2cc1OCCOC(F)F,17.9% (inactive)
4,Cc1cccc(C)c1NC(=O)CSC(=S)N1CCCCC1,73.2% (inactive)
5,CN1C2CCC1CN(c1cnc(C(=O)Nc3cc(F)cc4cccnc34)cn1)C2,5.69% (active)
6,O=C(NCc1ccc(Cl)cc1Cl)C1CCC(=O)N1c1cccs1 (stereo not given),99% (inactive)
7,COc1ccc(-c2cnc(-c3ccc(F)cc3)[nH]2)cc1,74.9% (inactive)
8,COc1ccc(C(=O)Nc2ncc(Cc3ccc(F)cc3)s2)cc1,-2.26% (active)
9,C/C(=N\Nc1cc(C)c2ccccc2n1)c1ccccn1,-47.1% (active)
10,O=C(CC(c1ccccc1)N1CCOCC1)c1ccccc1 (stereo not given),83.1% (inactive)
11,CS(=O)(=O)Nc1cccc(C(=O)NCc2ccc(N3CCOCC3)cc2)c1,91.9% (inactive)
12,CN1CCN(c2nc(NCCCCNc3ccnc4cc(Cl)ccc34)c3ccccc3n2)CC1,28.6% (inactive)
13,COc1ccc(/C=C/C(=O)c2ccc(Nc3ccnc4cc(Cl)ccc34)cc2)cc1,17.5% (inactive)
14,C=CCn1c(SCC(=O)NCc2cc(C)c(O)c(C)c2)nc2ccc(Cl)cc2c1=O,94.4% (inactive)
15,O=C(/C=C/c1ccc(F)cc1)c1ccc(Nc2nc(NCCO)nc(Nc3ccc(Cl)cc3)n2)cc1,98.6% (inactive)
